These results are taken from the OligoGym collection.
Note: reference of the scale not given here.

For the first test, the target named is CHRM2. The test is described as follows: pooled miR-30 sensor sort-seq; sequence = guide strand. The settings on record: shRNA.
Regarding TTAATGAGCACCATGACATTGT, the sensor-assay potency score (higher = more potent) is -0.0449.

On to TTTAATGGAAACCATGACTAGG, for which the sensor-assay potency score (higher = more potent) was -0.722.

Regarding TTTCATCTCCATTCTGACCTGA, the sensor-assay potency score (higher = more potent) was determined as 0.602.

With ATAAGGACTTGTAAGAGCCAGG, the sensor-assay potency score (higher = more potent) is -0.765.

Sequence TTTGTGACACAGAAGTACCTGT displayed a sensor-assay potency score (higher = more potent) of 0.495.

TTTTGTGACACAGAAGTACCTG yielded a sensor-assay potency score (higher = more potent) of 0.758.

In the case of TTCATAACTGAGGCATTGCTGA, the sensor-assay potency score (higher = more potent) was -0.852.

As to TATTCTGCTTTTCATCTCCATT, the sensor-assay potency score (higher = more potent) was -1.16.

With TTCTTTATCCTGCTCTTGCTGG, the sensor-assay potency score (higher = more potent) is -0.363.

Another test addresses CHRNA1. The test is described as above. The settings on record: shRNA.
On to TTGATGGCCACGACAGAGCCGT, for which the sensor-assay potency score (higher = more potent) was -0.893.

Take TTGCAACGTACTTCCACTCTGC: the sensor-assay potency score (higher = more potent) worked out at 0.505.

On to TAGCAAAGTCACCATCTGCATT, for which the sensor-assay potency score (higher = more potent) was -1.03.

Take TTAGAACATCAGCAACTCCCTA: the sensor-assay potency score (higher = more potent) is -0.4.

As to TTTGTCTTGCTTTTCTCTGGAT, the sensor-assay potency score (higher = more potent) was -0.428.

With TACTTCATCCACATTGATGAGC, the sensor-assay potency score (higher = more potent) is -0.906.

For the sequence TTGTCTTGCTTTTCTCTGGATG, the sensor-assay potency score (higher = more potent) was -0.807.

Take TATAACAGCAATGACAATGCAA: the sensor-assay potency score (higher = more potent) came out at 0.464.

Regarding TAGAACATCAGCAACTCCCTAG, the sensor-assay potency score (higher = more potent) amounted to 0.223.

With TAGCTTTTAAAGATGGCTGGAG, the sensor-assay potency score (higher = more potent) is -0.126.

TAGCTTTGCCACCAGACGGGTC: the sensor-assay potency score (higher = more potent) is -1.08.

As for TTCATCCACATTGATGAGCTGT, the sensor-assay potency score (higher = more potent) is -0.162.

With TACTGCAGGAGCACTTTGGTGA, the sensor-assay potency score (higher = more potent) came out at 0.163.

On to TAGGTCACGGAGTGCTTCCAGC, for which the sensor-assay potency score (higher = more potent) is -1.17.

In the case of TTTTTTAGTGATTAGTTTCATT, the sensor-assay potency score (higher = more potent) is -0.783.

With TAAGCAAAGAATACACTTCATT, the sensor-assay potency score (higher = more potent) was -1.02.

For TTGACAATAGCAAAGTCACCAT, the sensor-assay potency score (higher = more potent) is -0.507.

Take TAAGTATGGAATATAACACGTT: the sensor-assay potency score (higher = more potent) was -0.0814.

ATTTACTTCATCCACATTGATG: the sensor-assay potency score (higher = more potent) is -1.52.

TAACACGTTTGATAAGTGCGAG: the sensor-assay potency score (higher = more potent) is -0.52.

In the case of TACTGCTTCCTCTCTCTCCAAA, the sensor-assay potency score (higher = more potent) was -0.987.

TTCTTAGTAGGTACAAAACTGA: the sensor-assay potency score (higher = more potent) was -0.855.

As to TAGACAAATCTTCCTCTCCTGC, the sensor-assay potency score (higher = more potent) is -0.927.

Consider ATTGATGAGCTGTATCAGCTGC, for which the sensor-assay potency score (higher = more potent) worked out at 0.306.

A further test has as its target CHRNE. The test is described as above. As to conditions: shRNA.
Take TAGGTGACCTCCACTGCGCAGA: the sensor-assay potency score (higher = more potent) is -0.727.

For TGTGTCGATGTCGATCTTGTTG, the sensor-assay potency score (higher = more potent) is -0.832.

TAGATGACGTCAGTCTCCCCTG: the sensor-assay potency score (higher = more potent) was -0.628.

On to TTTTTCAAAATCAATTTCCTAC, for which the sensor-assay potency score (higher = more potent) was -0.288.

Turning to TTTTCCAGCACAATCTCTGGCA, the sensor-assay potency score (higher = more potent) is -0.449.

Regarding TTGATGGTCTTGCCGTCGTTGT, the sensor-assay potency score (higher = more potent) was -1.26.
